High-throughput results from PubChem.
A selection: hits, their analogues and other compounds. The true share with any hit is near 1.3%.
RAD52 anneal inh = RAD52 (human) annealing inhibition. recombinant RAD52 DNA annealing, FRET fluorescence. inhibition, % at 18.7 µM. 0.46% of 360,000 active. AID 651710;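 active = every replicate showing at least 50% inhibition; inconclusive = mean inhibition at least 50% but not in every replicate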
Target sequence (P43351 whole entry, looked up): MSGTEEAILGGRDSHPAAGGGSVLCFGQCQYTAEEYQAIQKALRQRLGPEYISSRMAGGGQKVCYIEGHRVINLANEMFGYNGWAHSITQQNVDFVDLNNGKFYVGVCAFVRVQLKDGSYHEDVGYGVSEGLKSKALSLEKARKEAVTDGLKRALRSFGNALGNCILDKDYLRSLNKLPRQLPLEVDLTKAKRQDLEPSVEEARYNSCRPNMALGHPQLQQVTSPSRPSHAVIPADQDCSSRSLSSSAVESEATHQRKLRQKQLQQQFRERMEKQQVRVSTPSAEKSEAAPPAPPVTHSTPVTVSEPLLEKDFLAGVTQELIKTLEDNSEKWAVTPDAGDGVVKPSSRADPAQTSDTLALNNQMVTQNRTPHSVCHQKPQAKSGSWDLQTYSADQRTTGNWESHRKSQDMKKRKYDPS
RAD54 inh = inhibitors of human RAD54 branch migration; 0.14% of 360,000 active; Q92698; AID 602329; inhibition, % at 10.4 µM; RAD54 Holliday junction branch migration, FAM/BHQ fluorescence;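 active = mean normalized replicate activity at least 40 and at least half of replicates scoring 40 or more; inconclusive = only one of the two criteria met; inactive = mean below 40 and under half of replicates reaching 40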;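 also: inhibitors cause a drop in the FAM fluorescence signal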
FID counter = fluorescent intercalator displacement, NS3 helicase counter-screen; DNA fluorescent intercalator displacement, fluorescence; inhibition, % at 7.9 µM; 0.17% of 290,000 active; in the data active = inhibition above about 37%;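 also: higher means more ethidium bromide displaced from hairpin DNA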
PREPL inh = inhibits the human prolyl oligopeptidase-like enzyme; recombinant PREPL, fluorescence polarization activity-based probe; inhibition, % at 5.96 µM; 0.68% of 320,000 active; AID 2751; in the data active = inhibition above about 43%
UBC13 polyUb = blocks human UBC13 polyubiquitin chain formation. AID 485273. 0.47% of 330,000 active. TR-FRET. P61088. inhibition, % at 20 µM; in the data active = inhibition above about 45%, passing the limit was not always enough; inconclusive = no clear call, values can overlap the other calls
Target sequence (P61088 whole entry, looked up): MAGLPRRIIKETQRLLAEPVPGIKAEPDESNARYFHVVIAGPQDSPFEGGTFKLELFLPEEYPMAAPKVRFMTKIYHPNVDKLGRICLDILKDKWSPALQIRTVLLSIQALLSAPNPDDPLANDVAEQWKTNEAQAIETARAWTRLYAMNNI
MIN6 prolif = inducers of beta-cell replication in MIN6 cells; MIN6 cells proliferation, ATPlite luminescence, 48 h; cells starved in 0.2% serum; 100% = growth in 10% serum; proliferation, % at 10 µM; 0.29% of 330,000 active; AID 2380;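 active = compounds whose signal lies at least 3.5 SD above the mean of all wells on their plate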
Rad54 DNA ctr = binds DNA, flagging false Rad54 inhibitor hits; shares compounds with RAD54 inh; Acridine orange-DNA displacement, fluorescence polarization, 20 min; AC50, µM (doses to about 35 µM); 8% of 460 active;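 active = signal drop giving an AC50 within twice the top valid tested concentration of each sample, actives reach about 35 µM in these data; inactive = activity opposite to expected, plus the rest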;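 also: polarization loss reports compound binding to salmon sperm DNA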
RAD52 DNA ctr = counter-screen for RAD52 inhibitors: DNA binding compounds. shares compounds with RAD52 anneal inh. Salmon sperm DNA/acridine orange FP displacement. AC50, µM. 8% of 1,000 active. AID 652128;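 active = fitted half-maximal concentration for signal loss at or below twice the highest dose tested, in every separate run, actives reach about 64 µM in these data; inconclusive = runs disagree, or flat partial signal loss, or poor fit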
Numbers stand for hits.

What do the screens show for `CN1CCN(c2ccc(CNC(=O)C3Cc4c(-c5ccc(Cl)cc5)ccnc4O3)cc2)CC1` (stereo not given)?
RAD52 anneal inh: inactive; RAD54 inh: inconclusive; Rad54 DNA ctr: inactive

What do the screens show for `COc1ccc2[nH]c3c(N4CC(C)OC(C)C4)ncnc3c2c1` (stereo not given)?
FID counter: inactive; PREPL inh: inactive; UBC13 polyUb: inactive; MIN6 prolif: inactive

Results for CCN(CC)CCNC(=S)Nc1ccc2nc(N3CCN(C)CC3)cc(C)c2c1 ?
RAD52 anneal inh: 86.9; RAD54 inh: 84.8; FID counter: 44.4; PREPL inh: inactive; UBC13 polyUb: inactive; MIN6 prolif: inactive; Rad54 DNA ctr: inactive; RAD52 DNA ctr: inactive

Results for NC(=O)COC(=O)C1c2ccccc2Oc2ccccc21 ?
RAD52 anneal inh: inactive; RAD54 inh: inactive; FID counter: inactive; PREPL inh: inactive; UBC13 polyUb: inactive; MIN6 prolif: inactive

Results for CCCN(CCC)CCCNC(=S)Nc1ccc2nc(N3CCCC3)cc(C)c2c1 ?
RAD52 anneal inh: 92.2; RAD54 inh: 98.7; FID counter: 43.2; PREPL inh: inactive; UBC13 polyUb: inactive; MIN6 prolif: inactive; Rad54 DNA ctr: inactive; RAD52 DNA ctr: inactive

What do the screens show for `CN(C)CCCNc1nc2cc(-c3ccc4c(ccn4C)c3)sc2c(=O)n1C`?
RAD52 anneal inh: 95.6; RAD54 inh: 54.4; Rad54 DNA ctr: inactive; RAD52 DNA ctr: inactive

Results for CCCCN(CC)CCCNC(=S)Nc1ccc2nc(N3CCN(C)CC3)cc(C)c2c1 ?
RAD52 anneal inh: 92.3; RAD54 inh: 88.5; FID counter: inactive; PREPL inh: inactive; UBC13 polyUb: inactive; MIN6 prolif: inactive; Rad54 DNA ctr: inactive; RAD52 DNA ctr: inactive

What do the screens show for `CC(C)CN=c1cc(-c2ccccc2)oc2ccc(Cl)cc12`?
FID counter: inactive; PREPL inh: inactive; UBC13 polyUb: inactive; MIN6 prolif: inactive

Results for Cc1ccc(-c2nc(NCCN(C)C)c3ccccc3n2)cc1 ?
RAD52 anneal inh: 71.2; RAD54 inh: 77.9; FID counter: 70.7; PREPL inh: inactive; UBC13 polyUb: inactive; MIN6 prolif: inactive; Rad54 DNA ctr: inactive; RAD52 DNA ctr: inactive

Results for C[C@@H]1CN([C@H](C)CO)C(=O)c2cccc(NC(=O)Nc3cccc4ccccc34)c2O[C@@H]1CN(C)S(=O)(=O)c1cccs1 ?
RAD52 anneal inh: inactive; RAD54 inh: inactive

Results for COc1ncccc1-c1cc2nc(NCCCN(C)C)n(C)c(=O)c2s1 ?
RAD52 anneal inh: 75.4; RAD54 inh: 90.0; Rad54 DNA ctr: inactive; RAD52 DNA ctr: 63.1µM

What do the screens show for `O=C(c1cccnc1)N1C[C@@H]2[C@H](c3ccccc31)[C@H](CO)N2C(=O)CN1CCOCC1`?
RAD52 anneal inh: inactive; RAD54 inh: inactive

How did CN(C)CCNc1cc(-c2ccncc2)nc2ccccc12 do in these assays?
RAD52 anneal inh: 80.0; RAD54 inh: 57.5; FID counter: 77.0; PREPL inh: inactive; UBC13 polyUb: inactive; MIN6 prolif: inactive; Rad54 DNA ctr: inactive; RAD52 DNA ctr: inactive

How did CCC(=O)Nc1ccc2c(c1)C(=O)N(C)[C@H]1CC[C@H](CC(=O)NCCCN(C)C)O[C@@H]1CO2 do in these assays?
RAD52 anneal inh: inactive; RAD54 inh: inactive

Results for Cn1c(/C=N/Nc2nc3ccccc3[nH]2)nc2ccccc21 ?
RAD52 anneal inh: inactive; FID counter: inactive; PREPL inh: inactive; UBC13 polyUb: inactive; MIN6 prolif: inactive

Results for CCC(=O)N[C@H]1CC[C@H](CC(=O)NCc2ccc(OC)cc2)O[C@H]1CO ?
RAD52 anneal inh: inactive; RAD54 inh: inactive

How did CN(C)CCCNc1c2c(nc3ccccc13)CCC2 do in these assays?
RAD52 anneal inh: 78.2; RAD54 inh: 66.9; FID counter: 52.9; PREPL inh: inactive; UBC13 polyUb: inactive; MIN6 prolif: inactive; Rad54 DNA ctr: inactive; RAD52 DNA ctr: inactive

Results for CN1CCN(c2nc(-c3ccccc3Cl)nc3ccccc23)CC1 ?
RAD52 anneal inh: inactive; RAD54 inh: inactive; FID counter: inactive; UBC13 polyUb: inactive; MIN6 prolif: inactive

Results for COc1cccc(-c2cc3nc(NCCCN(C)C)n(C)c(=O)c3s2)c1 ?
RAD52 anneal inh: 79.0; RAD54 inh: 62.3; Rad54 DNA ctr: inactive; RAD52 DNA ctr: inconclusive

What do the screens show for `COc1cccc(-c2nc(N3CCCCC3C)c3ccccc3n2)c1O` (stereo not given)?
RAD54 inh: inactive; FID counter: inactive; PREPL inh: inactive; UBC13 polyUb: inactive; MIN6 prolif: inactive

How did COc1ccc(-c2cc(C(=O)O)c3c(C)nn(-c4ccccn4)c3n2)cc1 do in these assays?
FID counter: inactive; PREPL inh: inactive; UBC13 polyUb: inactive; MIN6 prolif: inactive

Results for CN(C)CCCNc1ncnc2sc(-c3ccccc3)cc12 ?
RAD52 anneal inh: 67.7; RAD54 inh: 64.4; FID counter: inactive; PREPL inh: inactive; UBC13 polyUb: inactive; MIN6 prolif: inactive; Rad54 DNA ctr: inactive; RAD52 DNA ctr: inconclusive

What do the screens show for `N=c1n(CCN2CCCCC2)c2ccccc2n1CC(=O)c1cccc([N+](=O)[O-])c1`?
RAD52 anneal inh: 75.4; RAD54 inh: 86.5; FID counter: inactive; PREPL inh: inactive; UBC13 polyUb: inactive; MIN6 prolif: inactive; Rad54 DNA ctr: inactive; RAD52 DNA ctr: inactive

How did Cc1ccc(-c2cnc3c(c2)C(=O)N([C@H](C)CO)C[C@@H](C)[C@H](CN(C)C(=O)c2ccccc2)O3)cc1 do in these assays?
RAD52 anneal inh: inactive; RAD54 inh: inactive

What do the screens show for `Cc1cccc(-c2nc(NCCCN(C)C)c3ccccc3n2)c1`?
RAD52 anneal inh: 83.6; RAD54 inh: 82.2; FID counter: 63.0; PREPL inh: inactive; UBC13 polyUb: inactive; MIN6 prolif: inactive; Rad54 DNA ctr: inactive; RAD52 DNA ctr: inactive

How did Nc1c2c(nc3cccc(Cl)c13)N(c1ccccc1)CC2 do in these assays?
RAD52 anneal inh: inactive; FID counter: inactive; PREPL inh: inactive; UBC13 polyUb: inactive; MIN6 prolif: inactive

How did COc1ccc(S(=O)(=O)Nc2ccc3c(c2)C(=O)N([C@@H](C)CO)C[C@@H](C)[C@@H](CN(C)C(=O)Nc2cccc4ccccc24)OCCCC[C@H](C)O3)cc1 do in these assays?
RAD54 inh: inactive

How did CCN(CC)CCNC(=S)Nc1ccc2nc(N3CCOCC3)cc(C)c2c1 do in these assays?
RAD52 anneal inh: inactive; RAD54 inh: inactive; FID counter: inactive; PREPL inh: inactive; UBC13 polyUb: inactive; MIN6 prolif: inactive

How did COc1ccc(-c2cc3nc(NCCN4CCCC4)n(C)c(=O)c3s2)cc1OC do in these assays?
RAD52 anneal inh: 83.9; RAD54 inh: 69.9; Rad54 DNA ctr: inactive; RAD52 DNA ctr: inactive

How did O=C(CN1CCOCC1)NCC[C@H]1CC[C@@H](NC(=O)Nc2ccccc2)[C@@H](CO)O1 do in these assays?
RAD52 anneal inh: inactive; RAD54 inh: inactive
